Results: PubChem BioAssay
A number with no mark means an inactive call. How the calls were made is not given here.

molecular target: Pantothenate synthetase (Mycobacterium tuberculosis (strain ATCC 25618 / H37Rv)) (UniProt P9WIL5); assay: Coupled enzyme confirmation of inhibitors against recombinant Mtb PanC (AID 375); conditions: coupled enzyme assay; at 10 µM, hits give high values;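 further: 0% = full reaction with vehicle and 100% = no enzyme background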
Sequence (P9WIL5 whole entry, looked up): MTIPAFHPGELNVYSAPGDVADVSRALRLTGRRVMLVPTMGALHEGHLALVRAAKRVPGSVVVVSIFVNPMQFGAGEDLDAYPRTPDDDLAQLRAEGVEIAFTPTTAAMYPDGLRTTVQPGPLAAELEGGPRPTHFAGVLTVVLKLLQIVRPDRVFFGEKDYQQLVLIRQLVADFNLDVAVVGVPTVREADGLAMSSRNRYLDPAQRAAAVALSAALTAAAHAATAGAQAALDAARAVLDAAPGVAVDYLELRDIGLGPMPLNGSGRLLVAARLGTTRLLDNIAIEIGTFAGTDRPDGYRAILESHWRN

**Q.** With `COc1ccccc1NC(=O)CSc1nnnn1-c1ccc2c(c1)OCO2` as the compound, how does the inhibition read?
**A.** 0%

**Q.** With `CCOc1ccccc1N1CCN(c2nc3ccccc3nc2C(C#N)C(=O)OC)CC1` (stereo not given) as the compound, how does the inhibition read?
**A.** 5%

**Q.** How did the inhibition turn out when `CCN(CCCc1ccccc1)CCCc1ccccc1` was run?
**A.** 0%

**Q.** With `Cc1ccc(C)c(/C(O)=C2\C(=O)C(=O)N(CCCN3CCOCC3)C2c2cccnc2)c1` (stereo not given) as the compound, how does the inhibition read?
**A.** 2%

**Q.** Which inhibition does the source give for `Cc1cc(=O)n(-c2ccc3ccccc3n2)[nH]1` here?
**A.** 6%

**Q.** With `CCOC(=O)C1CCCN(Cc2nc(N)nc(Nc3ccccc3)n2)C1` (stereo not given) as the compound, how does the inhibition read?
**A.** 10%

**Q.** How did the inhibition turn out when `Cc1ccc(C2CC(c3cccc(Br)c3)Nc3nnnn32)cc1` (stereo not given) was run?
**A.** 1%

**Q.** Which inhibition does the source give for `CCc1nnc2n1N=C(c1ccc(-c3ccc(Cl)cc3Cl)o1)CS2` here?
**A.** 3%

**Q.** How did the inhibition turn out when `CCN1CCN(Cc2ccccc2NC(=O)Nc2ccc(C)cc2)CC1` was run?
**A.** 3%

**Q.** Which inhibition does the source give for `COCCn1c(N)c(C(=O)Nc2sc3c(c2C(=O)OC)CCCC3)c2nc3ccccc3nc21` here?
**A.** 1%

**Q.** How did the inhibition turn out when `O=C(NCc1ccc(F)cc1)c1cc(-c2ccco2)on1` was run?
**A.** 6%

**Q.** Which inhibition does the source give for `Cn1c(=O)oc2cc(S(=O)(=O)NC3CCN(Cc4ccccc4)CC3)ccc21` here?
**A.** 0%

**Q.** Which inhibition does the source give for `CCn1c(Cc2ccc(OC)cc2)nnc1SCC(=O)Nc1cccc(C(=O)OC)c1` here?
**A.** 5%

**Q.** For `CCOC(=O)C1CCN(c2cc(C)nc3cc(-c4cccc(F)c4)nn23)CC1`, which inhibition is on record?
**A.** 3%

**Q.** `Cc1ccc2oc(-c3ccccc3C(=O)O)cc(=O)c2c1` was tested. Which inhibition did it give?
**A.** 13%

**Q.** Which inhibition does the source give for `COc1ccc(CCNc2nc(N3CCOCC3)nc(N3CCOCC3)n2)cc1OC` here?
**A.** 0%

**Q.** How did the inhibition turn out when `O=C1C(Cl)=C(NCC2CCCO2)C(=O)N1CCc1ccccc1` (stereo not given) was run?
**A.** 0%

**Q.** How did the inhibition turn out when `COC(=O)CN(c1ccc2c(c1)OCO2)S(C)(=O)=O` was run?
**A.** 4%

**Q.** With `COc1ccc(C2=NOC(C(=O)NC3CCCCC3)C2)cc1OC` (stereo not given) as the compound, how does the inhibition read?
**A.** 2%

**Q.** With `O=c1[nH]c(N2CCc3ccccc32)nc2c1CCCC2` as the compound, how does the inhibition read?
**A.** 0%

**Q.** Which inhibition does the source give for `O=C(Nc1ccncc1)C1CCCN(S(=O)(=O)c2cccc3cccnc23)C1` (stereo not given) here?
**A.** 0%

**Q.** `CCN(CC)CCCN1C(=O)C(=O)/C(=C(/O)c2ccc3c(c2)OCO3)C1c1ccccn1` (stereo not given) was tested. Which inhibition did it give?
**A.** 1%

**Q.** How did the inhibition turn out when `Oc1ccccc1C1=Nc2nc3ccccc3n2C(c2ccccc2)C1` (stereo not given) was run?
**A.** 0%

**Q.** With `CCCCCn1c(CN2CCN(c3cccc(Cl)c3)CC2)nc2c1c(=O)n(C)c(=O)n2C` as the compound, how does the inhibition read?
**A.** 0%

**Q.** Which inhibition does the source give for `Cc1cc(=O)n2[nH]c(COc3ccccc3)nc2n1` here?
**A.** 6%

**Q.** For `COc1ccccc1-n1c(-c2cccnc2)n[nH]c1=S`, which inhibition is on record?
**A.** 0%

**Q.** Which inhibition does the source give for `CCOc1ccc2nc(SCc3ccc(C(=O)OC)o3)[nH]c2c1` here?
**A.** 0%

**Q.** With `Nn1c(CSc2nc3ccccc3o2)nnc1CSc1nc2ccccc2o1` as the compound, how does the inhibition read?
**A.** 0%

**Q.** Which inhibition does the source give for `CN(C)c1ccc(-c2nn3c(-c4ccc(Cl)cc4Cl)nnc3s2)cc1` here?
**A.** 9%

**Q.** How did the inhibition turn out when `CCCCCc1c(O)c2ccccc2[nH]c1=O` was run?
**A.** 0%

**Q.** For `CCc1cc(-c2[nH]ncc2-c2ccc3c(c2)OCO3)c(O)cc1O`, which inhibition is on record?
**A.** 0%

**Q.** For `COc1ccccc1CC1(C)NC(=O)N(CC(=O)Nc2cc(C)on2)C1=O` (stereo not given), which inhibition is on record?
**A.** 1%

**Q.** `COc1ccc(-c2cc3c(=O)n(CC(=O)NC4CCN(Cc5ccccc5)CC4)ncn3n2)cc1` was tested. Which inhibition did it give?
**A.** 1%

**Q.** With `COc1ccc(NC(=O)CCc2ccccc2)cc1NC(=O)c1ccco1` as the compound, how does the inhibition read?
**A.** 9%

**Q.** `Cc1ccc(CCNC(=O)C2CCN(S(=O)(=O)c3ccc4c(c3)CCC(=O)N4)CC2)cc1` was tested. Which inhibition did it give?
**A.** 0%

**Q.** Which inhibition does the source give for `COc1ccc2c(c1)C(=NO)c1cc(OC)ccc1-2` here?
**A.** 0%

**Q.** Which inhibition does the source give for `NC(=O)CSc1nnc(-c2cc3ccccc3o2)n1Cc1ccccc1` here?
**A.** 0%

**Q.** With `CCN(CC)C(=O)CSc1nc2ccccc2c(=O)n1CCC(=O)NCc1ccc(F)cc1` as the compound, how does the inhibition read?
**A.** 0%

**Q.** Which inhibition does the source give for `Cc1ccc(C(c2sc3ncnn3c2O)N2CC(C)CC(C)C2)cc1` (stereo not given) here?
**A.** 0%

**Q.** For `COc1cc(C2N=C(c3ccccc3)NO2)cc(Br)c1O` (stereo not given), which inhibition is on record?
**A.** 4%
